In PubChem BioAssay (NCI) one finds growth inhibition data, which are given here for ten compounds.

About 79,000 compounds went through this panel and 15% of them were active in at least one assay; those are over-represented in the sample as a whole. A number with no mark means an inactive call. Active and inactive are the calls of the source. Rule as the data show it: active = growth inhibition above about 70%; inactive = the rest.

Test [1] can be described thus: NCI Yeast Anticancer Drug Screen. Data for the rad50 strain (AID 155).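 Also: 0% = growth of vehicle-only cultures of the same strain.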 The conditions noted are these: S. cerevisiae rad50 strain growth inhibition, active compounds read high. Put shortly: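 Readout: growth inhibition relative to vehicle-treated cultures. Compound exposure was carried out in a genetically defined yeast strain deficient in DNA damage repair.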
A short description of test [2]: NCI Yeast Anticancer Drug Screen. Data for the mec2-1 strain (AID 157). The conditions noted are these: S. cerevisiae mec2-1 strain, active compounds read high. The method, boiled down:
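Using mec2-1 yeast: add compound, measure growth, express inhibition versus vehicle-treated cultures.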

A short description of test [3]: NCI Yeast Anticancer Drug Screen. Data for the sgs1 mgt1 strain (AID 161).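 Also: 0% = growth of cultures given vehicle only.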 The conditions noted are these: S. cerevisiae sgs1 mgt1 strain, active compounds read high. The method, boiled down: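 Compounds are added to genetically altered yeast, and growth is compared with cultures given vehicle alone to give percent inhibition.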
Test [4] can be described thus: NCI Yeast Anticancer Drug Screen. Data for the cln2 rad14 strain (AID 165).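 Also: 0% = growth equal to vehicle treated cultures.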 As to conditions: S. cerevisiae cln2 rad14 strain, active compounds read high. Put shortly: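 Yeast strain cln2 rad14, bearing defects in cell cycle control and DNA repair, serves as the test system; values reflect growth inhibition compared with vehicle.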
The nature of test [5]: NCI Yeast Anticancer Drug Screen. Data for the bub3 strain (AID 167). As to conditions: S. cerevisiae bub3 mutant strain, active compounds read high. Put shortly:
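Readout: yeast growth inhibition, expressed relative to vehicle-only wells. The test organism is a mutant strain from a panel with lesions in DNA repair or checkpoint genes.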

The nature of test [6]: NCI Yeast Anticancer Drug Screen. Data for the mlh1 rad18 strain (AID 175). The conditions noted are these: S. cerevisiae mlh1 rad18 strain growth inhibition, active compounds read high. Put shortly: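 Steps: expose repair-defective yeast to compound; measure growth; express inhibition against vehicle-treated controls.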
[7] abbreviates: at 5.0 µM (retest, dose inferred, filed as 0.5).
The mark [8] stands for this setting: at 50.0 µM (retest, dose inferred, filed as 5.0).

For `O=C1CSC(=S)N1c1cccc(Cl)c1`, the growth inhibition in test [1] (setting [7]) is 20%; in test [1] (setting [8]), 28%; in test [1] (at 50.0 µM), 40.5%; in test [2] (setting [7]), 15%; in test [2] (setting [8]) it was 23%; in test [2] (at 50.0 µM), 86% (active). In addition, the growth inhibition in test [3] (setting [7]) was 13%; in test [3] (setting [8]), 94% (active); in test [3] (at 50.0 µM), 79.6% (active); in test [4] (setting [7]) it was 9%; in test [4] (setting [8]), 73% (active); in test [4] (at 50.0 µM) it was 19.4%. The growth inhibition is 8% in test [5] (setting [7]); 92% (active) in test [5] (setting [8]); 70.2% (active) in test [5] (at 50.0 µM); 24% in test [6] (setting [7]); 48% in test [6] (setting [8]); 91.7% (active) in test [6] (at 50.0 µM).
Turning to `c1ccc2nc3[nH]c4ccccc4c3cc2c1`, the growth inhibition is 24% in test [1] (setting [7]); 87% (active) in test [1] (setting [8]); 85.2% (active) in test [1] (at 50.0 µM); 18% in test [2] (setting [7]); 52% in test [2] (setting [8]); 53.6% in test [2] (at 50.0 µM). In addition, the growth inhibition was 14% in test [3] (setting [7]); 40% in test [3] (setting [8]); 50.8% in test [3] (at 50.0 µM); 22% in test [4] (setting [7]); 39% in test [4] (setting [8]); 44.8% in test [4] (at 50.0 µM). Also, the growth inhibition in test [5] (setting [7]) was 18%; in test [5] (setting [8]) it was 46%; in test [5] (at 50.0 µM) it was 50.6%; in test [6] (setting [7]), 18%; in test [6] (setting [8]), 45%; in test [6] (at 50.0 µM), 69.2%.
`O=C(NCCN1CCCC1)c1cn2c(ccc3sc4ccccc4c(=O)c32)n1`: the growth inhibition in test [1] (setting [7]) was 29%; in test [1] (setting [8]), 89% (active); in test [1] (at 50.0 µM), 66%; in test [2] (setting [7]) it was 21%; in test [2] (setting [8]), 71% (active); in test [2] (at 50.0 µM) it was 49.6%. Further, the growth inhibition is 19% in test [3] (setting [7]); 77% (active) in test [3] (setting [8]); 46% in test [3] (at 50.0 µM); 19% in test [4] (setting [7]); 54% in test [4] (setting [8]); 37.2% in test [4] (at 50.0 µM). Besides, the growth inhibition is 20% in test [5] (setting [7]); 76% (active) in test [5] (setting [8]); 25.9% in test [5] (at 50.0 µM); 26% in test [6] (setting [7]); 81% (active) in test [6] (setting [8]); 20.4% in test [6] (at 50.0 µM).
`COCc1ccc([N+](=O)[O-])o1`: the growth inhibition is 17% in test [1] (setting [7]); 89% (active) in test [1] (setting [8]); 71.5% (active) in test [1] (at 50.0 µM); 1% in test [2] (setting [7]); 35% in test [2] (setting [8]); 21.6% in test [2] (at 50.0 µM). The growth inhibition in test [3] (setting [7]) is 11%; in test [3] (setting [8]), 76% (active); in test [3] (at 50.0 µM), 78.7% (active); in test [4] (setting [7]), 6%; in test [4] (setting [8]), 24%; in test [4] (at 50.0 µM) it was 7.65%. The growth inhibition is 2% in test [5] (setting [7]); 36% in test [5] (setting [8]); 1.2% in test [5] (at 50.0 µM); 17% in test [6] (setting [7]); 84% (active) in test [6] (setting [8]); 66.2% in test [6] (at 50.0 µM).
In the case of `Cc1c(N2CCCC2)cc2c(c1NC(=O)c1ccccc1Cl)C(C)(C)CC2(C)C`, the growth inhibition in test [1] (setting [7]) was 11%; in test [1] (setting [8]), 95% (active); in test [1] (at 50.0 µM), 82.8% (active); in test [2] (setting [7]) it was -2%; in test [2] (setting [8]), 89% (active); in test [2] (at 50.0 µM), 59.5%. In addition, the growth inhibition is 20% in test [3] (setting [7]); 85% (active) in test [3] (setting [8]); 73.2% (active) in test [3] (at 50.0 µM); 0% in test [4] (setting [7]); 91% (active) in test [4] (setting [8]); 79.3% (active) in test [4] (at 50.0 µM). Besides, the growth inhibition in test [5] (setting [7]) was 10%; in test [5] (setting [8]) it was 80% (active); in test [5] (at 50.0 µM), 90.7% (active); in test [6] (setting [7]), 22%; in test [6] (setting [8]) it was 91% (active); in test [6] (at 50.0 µM) it was 80.2% (active).
On to `CN(NC(=O)CC(=O)NN(C)C(=S)c1ccccc1)C(=S)c1ccccc1`, for which the growth inhibition in test [1] (setting [7]) is 76% (active); in test [1] (setting [8]), 84% (active); in test [1] (at 50.0 µM), 68.5%; in test [2] (setting [7]) it was 81% (active); in test [2] (setting [8]), 87% (active); in test [2] (at 50.0 µM), 80% (active). In addition, the growth inhibition is 96% (active) in test [3] (setting [7]); 87% (active) in test [3] (setting [8]); 91.7% (active) in test [3] (at 50.0 µM); 60% in test [4] (setting [7]); 69% in test [4] (setting [8]); 73.8% (active) in test [4] (at 50.0 µM). Further, the growth inhibition was 54% in test [5] (setting [7]); 73% (active) in test [5] (setting [8]); 76% (active) in test [5] (at 50.0 µM); 78% (active) in test [6] (setting [7]); 76% (active) in test [6] (setting [8]); 84.2% (active) in test [6] (at 50.0 µM).
Consider `O=S1Nc2ccccc2S1` (stereo not given), for which the growth inhibition in test [1] (setting [7]) was 0%; in test [1] (setting [8]), 18%; in test [1] (at 50.0 µM), 58%; in test [2] (setting [7]), -1%; in test [2] (setting [8]) it was 33%; in test [2] (at 50.0 µM) it was 85.2% (active). Moreover, the growth inhibition was 2% in test [3] (setting [7]); 42% in test [3] (setting [8]); 99.2% (active) in test [3] (at 50.0 µM); -8% in test [4] (setting [7]); 37% in test [4] (setting [8]); 97% (active) in test [4] (at 50.0 µM). The growth inhibition in test [5] (setting [7]) is -1%; in test [5] (setting [8]), 77% (active); in test [5] (at 50.0 µM) it was 98.7% (active); in test [6] (setting [7]), -1%; in test [6] (setting [8]), 41%; in test [6] (at 50.0 µM) it was 96.2% (active).
In the case of `CCCCCCCCCN1CCNC1=S`, the growth inhibition in test [1] (setting [7]) was -5%; in test [1] (setting [8]), 63%; in test [1] (at 50.0 µM), 38.9%; in test [2] (setting [7]) it was -7%; in test [2] (setting [8]), 30%; in test [2] (at 50.0 µM), -10.4%. Also, the growth inhibition was 6% in test [3] (setting [7]); 60% in test [3] (setting [8]); 71% (active) in test [3] (at 50.0 µM); -18% in test [4] (setting [7]); 40% in test [4] (setting [8]); 0.9% in test [4] (at 50.0 µM). In addition, the growth inhibition in test [5] (setting [7]) was 34%; in test [5] (setting [8]), 80% (active); in test [5] (at 50.0 µM), 54.3%; in test [6] (setting [7]), 0%; in test [6] (setting [8]), 61%; in test [6] (at 50.0 µM), 49.5%.
Regarding `O=C1c2cccc(S(=O)(=O)O)c2C(=O)c2cccc([N+](=O)[O-])c21`, the growth inhibition in test [1] (setting [7]) was 2%; in test [1] (setting [8]), 30%; in test [1] (at 50.0 µM) it was 31.1%; in test [2] (setting [7]) it was 0%; in test [2] (setting [8]), 31%; in test [2] (at 50.0 µM), 23%. The growth inhibition in test [3] (setting [7]) is 5%; in test [3] (setting [8]) it was 45%; in test [3] (at 50.0 µM), 16.3%; in test [4] (setting [7]), -1%; in test [4] (setting [8]) it was 28%; in test [4] (at 50.0 µM), -8.35%. Also, the growth inhibition in test [5] (setting [7]) was -1%; in test [5] (setting [8]), 25%; in test [5] (at 50.0 µM), 16.6%; in test [6] (setting [7]), 6%; in test [6] (setting [8]), 40%; in test [6] (at 50.0 µM) it was 69.1%.
`CCCCC(CC)CN1C(=O)C2C3C=CC(C3)C2C1=O` (stereo not given): the growth inhibition in test [1] (setting [7]) was -15%; in test [1] (setting [8]), -20%; in test [1] (at 50.0 µM), 32.5%; in test [2] (setting [7]), -9%; in test [2] (setting [8]), -20%; in test [2] (at 50.0 µM) it was 19.1%. For the same compound, the growth inhibition in test [3] (setting [7]) was -2%; in test [3] (setting [8]), -9%; in test [3] (at 50.0 µM) it was 39.2%; in test [4] (setting [7]) it was 28%; in test [4] (setting [8]), -49%; in test [4] (at 50.0 µM), -4.45%. Further, the growth inhibition was 3% in test [5] (setting [7]); -26% in test [5] (setting [8]); 39.1% in test [5] (at 50.0 µM); -6% in test [6] (setting [7]); -15% in test [6] (setting [8]); 7.15% in test [6] (at 50.0 µM).
